# Sampled rows, rich in hits. Any-hit rate of the full collection: about 1.5%.
# MenB inh: blocks the Mycobacterium tuberculosis MenB enzyme | inhibition, % (no concentration beside the values) | P9WNP5 | MenB enzyme assay, absorbance read-out | 100,000 compounds, 0.43% hits | AID 540299; in the data active = inhibition above about 21%, passing the limit was not always enough
# Target sequence (P9WNP5 whole entry, looked up): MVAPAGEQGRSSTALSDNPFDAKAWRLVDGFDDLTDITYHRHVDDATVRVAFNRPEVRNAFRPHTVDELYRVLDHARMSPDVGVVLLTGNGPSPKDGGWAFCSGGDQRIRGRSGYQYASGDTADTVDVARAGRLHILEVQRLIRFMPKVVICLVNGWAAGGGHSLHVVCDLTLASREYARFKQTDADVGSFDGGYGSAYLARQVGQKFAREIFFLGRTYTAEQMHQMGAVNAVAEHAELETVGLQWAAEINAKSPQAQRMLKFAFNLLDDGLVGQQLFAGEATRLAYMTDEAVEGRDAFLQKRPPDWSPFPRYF
# Mtb MbtI inh: inhibitors of Mycobacterium tuberculosis siderophore enzyme MbtI. P9WFX0. purified MbtI enzyme, fluorescence intensity read-out. inhibition, % (test concentration not listed). 100,000 compounds, 0.89% hits. AID 493033; in the data active = inhibition mostly above about 56%, no sharp cut-off; inactive = mostly below about 77%
# Polio RdRp inh: inhibitors of poliovirus RNA polymerase binding and polymerization; poliovirus polymerase elongation, fluorescence polarization; hits give low values; % elongation, % (compound at 16.7 µg/mL); 150,000 compounds, 0.66% hits; AID 588519; in the data active = % elongation below about 90%
# * = called active by the depositor; nt = no result given.
SMILES,MenB inh,Mtb MbtI inh,Polio RdRp inh
O=C(CN1C(=O)C(c2ccccc2)Oc2cccnc21)NCCCN1CCCCC1 (stereo not given),0,-6,101
N=C(N)SCc1csc(N)n1,7,nt,87*
O=C(COC(=O)c1ccccc1)NCC1CCCO1 (stereo not given),nt,-7,103
C=CCn1c(C)nnc1SC(C)C(=O)c1c(C)[nH]c2ccccc12 (stereo not given),-11,9,101
CC1CCc2nc(NNC(=O)CN3CCCC3)nc(C(F)(F)F)c2C1 (stereo not given),-12,4,100
COc1ccc(NC(=O)c2nc(S(C)(=O)=O)ncc2Cl)cc1Cl,-9,88*,102
Cc1nc2[nH]n(-c3ccccc3)c(=O)c2c(C)c1CCC(=O)Nc1ccccc1,-17,10,104
CCc1ccccc1NC(=O)c1ccc2c(O)c(S(=O)(=O)c3ccccc3)c(=O)[nH]c2c1,nt,nt,102
CCCN(CCC)c1nn2c(=O)c(C(=O)NCc3cccc(OC)c3)cnc2s1,nt,nt,99
COc1ccc(-c2c(C)oc3cc(OCC(O)CN4CCC(C(N)=O)CC4)ccc3c2=O)cc1 (stereo not given),-10,-11,98
Cc1cc(O)c(C=O)c2c1C(=O)Oc1c(C)c(O)c3c(c1O2)C(O)OC3=O (stereo not given),7,-33,66*
O=C(O)CC12CC3CC(CC(Cl)(C3)C1)C2,nt,-4,99
Cn1ncc(SCc2ccccc2)c(Cl)c1=O,-19,-3,109
CC(OC(=O)c1ccc(S(=O)(=O)C(F)F)cc1)C(N)=O (stereo not given),-10,-6,103
Cc1ccc(S(=O)(=O)N(O)c2ccc(Cl)cc2)cc1,nt,83*,99
c1ccc(-c2csc(-c3ccc4c(c3)OCCO4)n2)cc1,-23,42,101
COc1ccc2nc(-c3ccc(N)cc3)[nH]c2c1,22,86,103
O=C(c1cccs1)N1CCN(C/C=C/c2ccccc2)CC1,43*,-7,101
Cc1c(C#N)c(NC(=O)CSc2nnnn2C2CCCC2)n(Cc2ccccc2)c1C,-2,3,100
O=C(Cc1n[nH]c(=O)c2ccccc12)Nc1ccc2c(c1)OCCO2,21,10,108
CN(C)C(=S)Nc1ccccc1OC(F)F,-14,88*,98
O=c1c2c(nc3cc(-c4ccccc4)[nH]n13)CCC2,9,-59,99
COc1cc2c(=O)n(Cc3ccccc3Cl)c(=O)n(CC(=O)N3CC(C)CC(C)C3)c2cc1OC (stereo not given),-19,6,102
Cc1ccc2cc(C(F)(F)F)ccc2n1,-9,8,nt
CCOC(=O)c1c(NC(=O)COc2ccc(C(C)(C)C)cc2)sc2c1CCCC2,nt,nt,104
SMILES,MenB inh,Mtb MbtI inh,Polio RdRp inh
COc1ccccc1NS(=O)(=O)c1ccc2oc(=S)n(CN3CCCC3)c2c1,-12,13,103
O=Nc1sc2ccc3ccccc3c2c1O,-5,69*,95
COC(=O)N(c1ccccc1)P1(=S)OCCO1,37*,102*,96
O=C1C(Sc2ncn[nH]2)=C/C(=N/S(=O)(=O)c2ccc(Cl)cc2)c2ccccc21,nt,95*,nt
CCS(=O)(=O)c1ncc(Cl)c(C(=O)NCc2ccccc2)n1,nt,nt,116
S=C(c1ccc(-c2ccc(Cl)cc2)o1)N1CCOCC1,-30,77*,99
Cc1cc(C(=O)Nc2sc(C)c(C)c2C#N)cs1,-15,11,100
CCN(C(=O)CC(C)(C)C)c1ccccc1,3,nt,101
COCCNC(=S)N1CCCN(c2nc3cc(C)ccc3cc2C#N)CC1,21*,22,102
CCCOC(=O)CC1C(=O)NCCN1Cc1ccccc1 (stereo not given),5,2,103
CN=c1scc(-c2ccc3c(c2)NC(=O)CO3)n1/N=C/c1ccc(C#N)cc1,-14,-12,102
CCn1c(C2CC2)n[nH]c1=S,-15,87*,nt
COc1ccc(/C=N/n2cn[nH]c2=S)cc1,-40,71*,105
CCOC(=O)CC1=Nn2c(nnc2C2CCCCC2)SC1,-16,3,105
CC(=O)N1CCCCC1c1cccnc1.O=[N+]([O-])O.[Ag] (stereo not given),-36,nt,60*
CCN1C(=O)C(=Cc2ccc(OC(F)F)cc2)C(=O)N(CC)C1=S,-85,54*,101
Cc1cccc(NC(=O)N2CCCC2C(=O)O)c1 (stereo not given),8,-4,101
CCOC(=O)c1ccc(NC(=S)NC(C)c2ccc3c(c2)OCCO3)cc1 (stereo not given),-23,-1,54*
NS(=O)(=O)c1ccc(CCn2c(=S)[nH]c3ccccc3c2=O)cc1,3,7,100
N#C/C(=C\c1ccc2c(c1)OCO2)C(=O)OCCN1CCCC1=O,6,0,110
COC(=O)C1CCN(C(=O)Cc2ccc(C)cc2)CC1,-9,-1,83*
